NS1 function inh = blocks influenza NS1 protein function; Potency, µM (titrated, usually from 46.1 µM), for the others: at the top dose activity, positive = more growth; AID 2326; hit rate 0.4% among 270,000; calls by dose curve; also: potency is read from the fitted curve at half-maximal effect; actives are rising curves; nearly all actives have a fitted effect of over 50% in size
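S. cerevisiae expressing influenza A NS1, grown in glucose, washed, then diluted 1:100 into pH 6.0 -URA galactose medium with 23 nl compound. Growth recovery read as OD600; NS1-free strain serves as control.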
Pf growth 96h = P. falciparum growth inhibition at 96 hours | P. falciparum luciferase reporter growth, 96 h | Potency, µM (highest dose often 28.7 µM), for the others: at the top dose activity change, negative = inhibition, most hits filed as inhibitors | hit rate 6.9% among 320,000 | AID 504834; also: potency is read from the fitted curve at half-maximal effect; % is scaled to controls: 0 for no effect and ±100 for the full control effect
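Erythrocytes infected with luciferase-expressing P. falciparum were dispensed at 2% hematocrit and 0.05% parasitemia (final), then incubated with compounds 96 hours at 37 C in 5% CO2. Luminescence after detection reagent addition reported growth.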
CHX counter = affects cycloheximide protein synthesis inhibition readout, counter-screen; max response, %; cell reporter, cycloheximide protein synthesis inhibition counterscreen; hit rate 12% among 300,000; in the data active = max response mostly above about 13%, no sharp cut-off; inactive = mostly below about 14%; also: read at 38.3 µM for the half of the compounds with a filed dose; 0% is about no effect
Shiga toxin inh = Shiga toxin inhibition. Vero cells, Shiga toxin protein synthesis inhibition reporter. inhibition, % at 38.7 µM. hit rate 9.2% among 290,000; in the data active = inhibition mostly above about 28%, no sharp cut-off; inactive = mostly below about 43%; also: 0% is about no effect
FBPA Giardia inh = Giardia lamblia aldolase inhibition | Potency, µM (top dose mostly 59.6 µM), without a hit: at the top dose activity, negative = inhibition, hits mostly inhibitors | purified Giardia FBPA | A8B2U2 | hit rate 0.71% among 290,000; also: potency is read from the fitted curve at half-maximal effect; % is scaled to controls: 0 for no effect and ±100 for the full control effect; nearly all actives have a fitted effect of over 55% in size
Target sequence (A8B2U2 whole entry, looked up): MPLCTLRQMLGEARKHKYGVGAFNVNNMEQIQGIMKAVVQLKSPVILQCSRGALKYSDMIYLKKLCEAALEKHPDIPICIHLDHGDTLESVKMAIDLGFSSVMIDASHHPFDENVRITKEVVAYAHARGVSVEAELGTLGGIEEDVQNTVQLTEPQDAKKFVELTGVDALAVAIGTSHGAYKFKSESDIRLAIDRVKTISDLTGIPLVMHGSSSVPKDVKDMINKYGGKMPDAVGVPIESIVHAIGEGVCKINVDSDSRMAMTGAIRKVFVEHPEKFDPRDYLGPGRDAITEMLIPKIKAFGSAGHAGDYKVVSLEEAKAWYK
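Giardia FBPA (40 nM reagent) was preincubated 10 min at RT with compound (up to 57.5 uM final), then substrate plus GAPDH/TPI/NAD/arsenate coupling system with diaphorase/resazurin was added; resorufin fluorescence (525/598 nm) was read after 20 min.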
Pf growth 48h = P. falciparum growth inhibition at 48 hours (one generation). P. falciparum luciferase growth in erythrocytes, 48 h. Potency, µM (titrated, usually from 28.7 µM), for inactives: at the top dose activity change, negative = inhibition, hits mostly inhibitors. hit rate 5.9% among 310,000. AID 504832; also: potency is read from the fitted curve at half-maximal effect; % is scaled to controls: 0 for no effect and ±100 for the full control effect
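Firefly luciferase activity from engineered P. falciparum reports growth; inhibitors lower the luminescent signal. Cultures contained 2% hematocrit erythrocytes at 0.1% final parasitemia.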
Active calls of the source: *; i = inactive; u = inconclusive; x = no result given; + = active, no number; [ ] = another dose, or the depositor's remark. This is a sample that favours compounds with a hit; in the whole collection about 21% have one here. Unless noted, calls follow the shape of the dose curve; as a rule, active = well fitted curve in the direction sought with a large enough effect; inconclusive = small, poorly fitted or top-dose-only effect, or another doubt; inactive = no such curve, though single readings can be large; an effect the other way counts as inactive or inconclusive.

SMILES	NS1 function inh	Pf growth 96h	CHX counter	Shiga toxin inh	FBPA Giardia inh	Pf growth 48h
COc1ccc(OCC(=O)Nc2c3c(nn2-c2ccc(OC)cc2)CS(=O)(=O)C3)cc1	1%	-6%	-5	-7	x	77%
COc1ccc2[nH]c(-c3ccc(F)cc3F)cc(=O)c2c1	x	x	26*	+	-7%[89.2 µM]	x
CCCCn1c(=N)n(CC(O)c2ccccc2)c2ccccc21 (configuration not stated)	-3%	13µM*	-1	-14	-1%	2.1µM*
CC(=O)Nc1ccc(N=Nc2ccccc2)cc1	-26%	-7%	49*	65*	5%	176%
CS(=O)(=O)c1ccc(Cl)c(C(=O)O)c1	1%	3.7µM*	7	-13	24%	35%
Cc1cccc(NC(=O)COC(=O)CSc2ccccc2)c1C	x	-22%	x	x	x	u
Cc1ccc(N=Cc2ccc(N(C)C)cc2)cc1C	x	u	10	23	0%	16%
CC(C)c1ccc(NC(=O)CN2CCN(C(=O)C3CCCO3)CC2)cc1 (configuration not stated)	5%	11%	-1	-5	x	9%
N#CC(C#N)=NNc1ccc(-n2ccc(C(F)(F)F)n2)cc1	-60%	u	16*	42	-17%	u
Cc1cc(C(=O)C(C)Sc2cccc[n+]2[O-])c(C)n1-c1ccc(Cl)cc1 (configuration not stated)	-33%	12µM*	10*	10	2%	-5%
S=C(Nc1ccc(Cl)cc1Cl)NC1CCCCC1	3%	-29%	-1	-2	-18%	34%
COC(=O)C1=C(C)N(Cc2ccccc2)[C@]23O[C@](C(=O)OC)(C(=O)N2C1c1ccccc1)C1C(=O)N(C)C(=O)C13 (some centres not stated)	x	x	x	x	2%[12.9 µM]	x
O=C(O)c1ccc(N/N=C/c2ccc3nccnc3c2)cc1	-35%	-42%	-6	-23	-1%	-103%
CCN1CCN(c2ccc(NC(=O)c3ccc(C#N)cc3F)cc2Cl)CC1	x	-50%	20	29	-8%	u
c1cnc(SCCOc2ccc3c(c2)CCC3)nc1	-6%	326%	36*	75*	-2%	x
COCCN1CCN(c2cc(-c3ccccc3)nc3cc(-c4cccc(F)c4)nn23)CC1	-26%	u	-3	11	-7%	12µM*
Cc1ccc(NC(=O)NNC(=O)C2CC(c3cccs3)=NO2)cc1 (configuration not stated)	2%	24%	0	22	-10%	8%
S=c1nc2ccccc2c2nc(-c3ccccc3)[nH]n12	-31%	46%	2	22	-2%	4.7µM*
CCOC(=O)C(C)Oc1ncnc2cccc(F)c12 (configuration not stated)	x	0%	-6	-6	1%	7%
CC(C)CN(C(=O)CN1CCN(c2ccc(O)cc2)CC1)c1c(N)n(CC(C)C)c(=O)[nH]c1=O	12%	u	-2	9	u	29%
O=C(CSc1nnc(-c2ccncc2)o1)Nc1ccccc1C(F)(F)F	1%	-19%	-1	-8	x	u
C/C(=N\NC(=O)c1cccc([N+](=O)[O-])c1)c1ccco1	5%	13%	15*	50*	-7%	13%
COc1ccc(NC(=O)Cc2nnc(SCC(=O)NC3CCCC3)n2C)cc1	3%	-15%	0	-7	18%	-3%
CC(C)(C)OC(=O)NC(Cc1ccccc1)C(=O)N1CCC(C(=O)NCC(=O)Nc2ccc(F)cc2)CC1 (configuration not stated)	6%	12µM*	21	16	x	u
CCOc1ccc(S(=O)(=O)N2CCN(CN3C(=O)CC4(CCCC4)C3=O)CC2)cc1	x	-13%	x	x	x	-2%
Cc1cc2nc(/C=C/c3cccnc3)[nH]c2cc1C	2%	-1%	31*	40*	-5%	-81%
CC(C)c1ccc(C(=O)CSc2ncn[nH]2)cc1	-88%	-17%	31*	81*	u	71%
O=C(OCc1ccc([N+](=O)[O-])cc1)c1cc(S(=O)(=O)N2CCCCC2)ccc1N1CCOCC1	x	10µM*	x	x	x	u
CCn1c(SC/C=C/c2ccccc2)nnc1-c1cccs1	-49%	159%	-2	-2	-1%	u
